Sampled rows, rich in hits. Any-hit rate of the full collection: about 2.8%.
Peg3 promoter: Peg3 promoter-driven luciferase inhibitors, primary screen, cell-based, HeLa, luciferase luminescence. HeLa PEG-Prom luciferase reporter, overnight. inhibition, % at 20 µM. actives 1.7% (n = 360,000);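 active = inhibition of at least 50% at 20 µM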
CF NFkB block: inhibitors of PAF-induced NF-kB signaling, primary screen, cell-based, GFP fluorescence, uHTS; KKLEB NF-kB-GFP reporter, GFP fluorescence overnight; inhibition, % at 5 µM; actives 0.86% (n = 360,000); AID 588850, 2011;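 active = at least 50% inhibition at 5 µM, scaled per plate between neutral and stimulator controls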;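 also: PAF is a Pseudomonas aeruginosa culture filtrate used as stimulus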
KKLEB tox: cytotoxicity in KKLEB CF airway cells, primary screen, cytotoxicity control for CF NF-kB inhibitor project, cell-based, uHTS, fluorescence assay plates; KKLEB CF airway cells viability, ATPlite luminescence, overnight; hits give low values; cells stimulated with P. aeruginosa culture filtrate; activity change (cytotoxicity), % at 5 µM; actives 0.36% (n = 360,000);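 active = corrected activity change at or below -50% at 5 µM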
TRPM1 prom inh: inhibitors of MITF-dependent TRPM1 promoter reporter, primary screen, cell-based, SK-MEL-5, single point, luciferase. SK-MEL-5 TRPM1 promoter luciferase, 24 h. AID 488899, 2010. inhibition, % at 12.5 µM. actives 0.83% (n = 330,000);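 active = mean inhibition across replicates of 60% or more, whatever share of single replicates reaches that level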
Beta2AR agonist: beta2AR agonists driving receptor internalization, primary screen, cell-based, FAP fluorogen, flow cytometry. Beta-2 adrenergic receptor (Homo sapiens), P07550. Am2.2-beta2AR cells. response, % (concentration not given with the values). actives 0.43% (n = 340,000). AID 504454, 2011;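 active = response above a set limit, near 3 SD of response in nonfluorescent compounds, cut at about 42% in these data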
Target sequence (P07550 whole entry, looked up): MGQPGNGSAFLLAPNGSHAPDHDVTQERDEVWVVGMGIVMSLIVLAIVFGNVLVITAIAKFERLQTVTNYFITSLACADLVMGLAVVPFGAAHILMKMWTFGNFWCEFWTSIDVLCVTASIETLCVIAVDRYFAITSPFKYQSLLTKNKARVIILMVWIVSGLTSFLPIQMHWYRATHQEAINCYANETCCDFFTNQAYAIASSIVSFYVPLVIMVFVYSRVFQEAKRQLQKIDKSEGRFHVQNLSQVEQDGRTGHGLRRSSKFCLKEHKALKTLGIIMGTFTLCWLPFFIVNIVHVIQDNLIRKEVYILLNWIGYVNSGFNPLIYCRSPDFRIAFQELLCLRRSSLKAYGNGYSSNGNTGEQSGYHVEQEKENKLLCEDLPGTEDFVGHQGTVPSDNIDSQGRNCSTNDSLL
HIF-2a block: HIF-2a reporter inhibitors, primary screen, luminescence, 786-0 RCC cells | 786-0 RCC cells HIF-2a reporter, luciferase luminescence, overnight | inhibition, % at 18.8 µM | actives 0.72% (n = 360,000);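 active = inhibition of the luminescence signal of 40% or more relative to plate controls, in a single-dose primary screen at 18.75 µM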
CF NFkB conf: inhibitors of PAF-induced NF-kB signaling, retest, confirmation, cell-based, GFP fluorescence, single concentration; inhibition, % at 5 µM; shares compounds with CF NFkB block; KKLEB CF airway cells, overnight; AID 602472, 2012; actives 64% (n = 1,300); in the data active = inhibition above about 40%;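 also: stimulus PAF is a Pseudomonas aeruginosa filtrate and not platelet activating factor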
Large screens that a line does not name were inactive (follow-up assays come after a bar, where shown).

CC1(Cc2ccccc2Cl)C(=O)Nc2c(Cl)cccc21 (stereo not drawn)	none (no result: TRPM1 prom inh, Beta2AR agonist)
COc1cc(-c2cc(C(=O)Nc3ccc(S(=O)(=O)NCc4ccco4)cc3)c3ccccc3n2)cc(OC)c1OC	Peg3 promoter 58.5, CF NFkB block 64.5 | CF NFkB conf 97.7
CCOC(=O)C1=C(C)NC(=S)NC1c1ccc(-c2ccc(Cl)cc2)o1 (stereo not drawn)	none
Clc1ccc(CSc2nnc(-c3ccncc3)o2)cc1	CF NFkB block 70 | CF NFkB conf 62
COc1ccc(/C=C/C(=O)c2ccccn2)cc1	none
CCC1Cc2[nH]c(=S)[nH]c(=O)c2C(c2ccc(Cl)cc2)O1 (stereo not drawn)	none (no result: TRPM1 prom inh, Beta2AR agonist)
COc1ccccc1N1CCN(C2CCCN(C(=O)CCN3CCCCO3)C2)CC1 (stereo not drawn)	none
COCCNC(=O)C1(C)CCN(C(=O)c2sccc2C)C1 (stereo not drawn)	none (no result: TRPM1 prom inh, Beta2AR agonist)
CCCCNc1cc(C(=O)O)cc(S(N)(=O)=O)c1Oc1ccccc1	CF NFkB block 62 | CF NFkB conf inactive
O=[N+]([O-])c1ccc(-n2nnnc2-c2ccccc2)c([N+](=O)[O-])c1	CF NFkB block 68, TRPM1 prom inh 98 | CF NFkB conf inactive
CCOC(=O)c1c(C)[nH]c(C(=O)N/N=C/c2ccc(Br)cc2)c1C	CF NFkB block 56.4 | CF NFkB conf 79.4
COCCNC(=O)C1(C)CCCN(C(=O)c2ccccc2C(F)(F)F)C1 (stereo not drawn)	none (no result: TRPM1 prom inh, Beta2AR agonist)
Cc1oc(-c2ccc(Cl)cc2)nc1CN1CCC(C(=O)N2CCN(Cc3ccccc3)CC2)CC1	none
COc1cccc(C(=O)N2C(C(C)C)COc3cc(Br)ccc3S2(=O)=O)c1 (stereo not drawn)	CF NFkB block 50.5 (no result: TRPM1 prom inh, Beta2AR agonist) | CF NFkB conf 55.0
COP(=O)(OC)C(=NNS(=O)(=O)c1ccc(C)cc1)c1ccccc1	none (no result: TRPM1 prom inh, Beta2AR agonist)
CCCCNC(=O)C1c2ccccc2OCC(=O)N1Cc1ccccc1 (stereo not drawn)	none (no result: Peg3 promoter, CF NFkB block, KKLEB tox, TRPM1 prom inh, Beta2AR agonist)
CCN1CCN(c2ccc(S(=O)(=O)N3CCCCC3)cc2NC(=O)Cc2ccccc2)CC1	CF NFkB block 57 | CF NFkB conf inactive
CCC(=NCCc1c(C)[nH]c2ccc(C)cc12)C1=C(O)CC(c2ccccc2)CC1=O (stereo not drawn)	CF NFkB block 57 | CF NFkB conf 78
O=C(NNC(=S)Nc1cccc(C(F)(F)F)c1)c1cccc(Cl)c1	CF NFkB block 51 | CF NFkB conf 77
CC(=O)c1sc(NC(=O)CCS(=O)(=O)c2ccc(Cl)cc2)nc1C	CF NFkB block 56 | CF NFkB conf 40
C=CC(=O)N1c2ccccc2Sc2ccc(NC(=O)OCC)cc21	Peg3 promoter 95, CF NFkB block 80 | CF NFkB conf inactive
Cc1ncc(CO)c2c1Oc1nc(-c3ccccc3F)nc(SCC(=O)N(C)c3ccccc3)c1C2	Peg3 promoter 85, CF NFkB block 94 | CF NFkB conf 96
CCOCC(=O)NC1CCc2cc(OC(=O)COCC)c(OC)c(OC)c2-c2ccc(SC)c(=O)cc21 (stereo not drawn)	CF NFkB block 52.0 | CF NFkB conf 83.5
O=C(COC(=O)c1ccc(Cl)c(S(=O)(=O)N2CCCCCC2)c1)NCc1ccccc1	none (no result: TRPM1 prom inh, Beta2AR agonist)
COc1cc2c(c(OC)c1OC)-c1ccc(NCc3ccccc3)c(=O)cc1C(NC(C)=O)CC2 (stereo not drawn)	CF NFkB block 63.6 (no result: TRPM1 prom inh, Beta2AR agonist) | CF NFkB conf 86.6
C=CCNc1nc(Cl)nc(Nc2ccc([N+](=O)[O-])cc2)n1	none
CCOC(=O)c1c(C)[nH]c(C(=O)OCC(=O)Nc2cc(C)ccc2OC)c1C	CF NFkB block 50.5 | CF NFkB conf inactive
Cc1cc(N2CCC(C)CC2)c(F)cc1[N+](=O)[O-]	none
O=C(Nc1ccc(Br)c2ccccc12)c1ccc2ccccc2c1O	CF NFkB block 54 | CF NFkB conf 73
O[C@@H]1CN(CC2CCCCC2)[C@@H](c2ccc(Cl)cc2)C[C@H]1n1cc(-c2ccc(F)cc2)nn1	none (no result: TRPM1 prom inh, Beta2AR agonist)
CC1(C(=O)Nc2cccc(OC(F)(F)F)c2)Cc2c(-c3ccc4c(c3)OCO4)ccnc2O1 (stereo not drawn)	none (no result: TRPM1 prom inh, Beta2AR agonist)
COc1ccc(C(=O)COc2ccc3ccc(=O)oc3c2)cc1	none
CCCOc1ccc(-c2nn(-c3ccccc3)cc2/C=C2\SC(N)=NC2=O)cc1	none
CCSc1nsc(NC(=O)Nc2cccc(OC)c2)n1	CF NFkB block 70 | CF NFkB conf 53
O=C(Nc1ccccc1)c1cc2ccccc2c(=O)s1	CF NFkB block 61.9 | CF NFkB conf 68.4
O=C(O)c1ccccc1NC(=S)NC(=O)c1sc2ccccc2c1Cl	none
C[C@@H](NC(=O)c1coc(=O)c(Br)c1)c1ccccc1	Peg3 promoter 98.9, CF NFkB block 73.8 | CF NFkB conf 60.1
CC(C)CNc1ncnc2c1ncn2[C@H]1CN(CCc2ccccc2)C[C@@H](CO)O1	none (no result: TRPM1 prom inh, Beta2AR agonist)
O=C(c1cncc(Br)c1)N1CCc2ccccc2C1	CF NFkB block 51 | CF NFkB conf 56
Cc1cnc(C(=O)N(CCCn2ccnc2)C2C(=O)Nc3ccccc3N=C2c2ccccc2)cn1 (stereo not drawn)	none (no result: TRPM1 prom inh, Beta2AR agonist)
Cc1cc(-c2csc3ncnc(N4CCN(C)CC4)c23)cc(C)c1C	none
COc1ccccc1/C=C1\SC(=S)N(CCC(=O)NNC(=O)c2ccccc2O)C1=O	none
CCCc1nnc(NC(=O)c2nc(S(=O)(=O)Cc3ccc(C)cc3)ncc2Cl)s1	Peg3 promoter 102.8, CF NFkB block 90.5, TRPM1 prom inh 69.2 | CF NFkB conf 91.2
COc1ccc(-c2ccc([C@H]3[C@@H]4C=CCC[C@@]4(C)C(=O)N3Cc3ccccc3)c(F)c2)cc1OC	CF NFkB block 53 | CF NFkB conf inactive
COCCCNC(=O)c1csc([C@H]2C[C@H](O)[C@@H](CO)O2)n1	none (no result: TRPM1 prom inh, Beta2AR agonist)
COc1cc(OC)cc(C(=O)O/N=C(\N)c2ccccn2)c1	none (no result: TRPM1 prom inh)
CCn1cc(/C=C/c2cc[n+](C)cc2)c2ccccc21	none (no result: Beta2AR agonist)

Source: PubChem BioAssay (several laboratories)
